Source: PubChem BioAssay (NCATS)
Records with an inconclusive call do not appear. The source made the active and inactive calls. Unless noted, calls come from the whole dose curve; as a rule, active = well fitted curve in the direction sought with a large enough effect; inconclusive = small, poorly fitted or top-dose-only effect, or another doubt; inactive = no such curve, though single readings can be large; an effect the other way counts as inactive or inconclusive.

Assays:
[1] = biological target: Vitamin D3 receptor (Homo sapiens) (UniProt P11473); test: qHTS assay for small molecule antagonists of vitamin D receptor signaling (AID 588541; calls by dose curve;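 note: receptor activated by calcitriol during compound treatment; series mostly up to about 77 µM; % is set by controls: 0 for no effect and ±100 for the full control effect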)
Vitamin D3 receptor (Homo sapiens), sequence (P11473 whole entry, looked up): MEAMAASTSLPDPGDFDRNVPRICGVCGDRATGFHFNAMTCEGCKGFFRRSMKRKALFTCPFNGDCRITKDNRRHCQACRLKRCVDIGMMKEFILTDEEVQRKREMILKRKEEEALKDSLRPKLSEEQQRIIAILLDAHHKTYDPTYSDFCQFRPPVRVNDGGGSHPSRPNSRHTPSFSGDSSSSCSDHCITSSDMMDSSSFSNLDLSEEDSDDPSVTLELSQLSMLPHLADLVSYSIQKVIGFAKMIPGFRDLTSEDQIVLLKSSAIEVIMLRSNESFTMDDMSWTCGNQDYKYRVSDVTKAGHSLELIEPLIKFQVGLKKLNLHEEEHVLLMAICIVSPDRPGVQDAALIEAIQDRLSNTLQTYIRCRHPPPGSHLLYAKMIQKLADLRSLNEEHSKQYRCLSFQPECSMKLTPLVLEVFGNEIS
In short: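 VDR-UAS-bla HEK293T cells in 2% charcoal-stripped FBS were stimulated with 1-alpha,25-dihydroxyvitamin D3 (3 nM final) plus compound for 16 h at 37 C. The beta-lactamase CCF4 readout was normalized to 50 nM agonist and DMSO, and Hill fits gave IC50.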

[2] = biological target: Vitamin D3 receptor (Homo sapiens) (UniProt P11473); test: qHTS assay for small molecule agonists of vitamin D receptor signaling (AID 588543; calls by dose curve;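 note: 0% = DMSO basal and 100% = reference agonist control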)
In short: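 VDR-UAS-bla HEK293T cells, 2000/well, 2% charcoal-stripped FBS; compound titration 16 h at 37 C; CCF4 beta-lactamase ratio read. Normalized to 50 nM 1-alpha,25-dihydroxyvitamin D3 (100%) and DMSO; Hill fit gives EC50, efficacy.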

[3] = qHTS assay for small molecule agonists of retinoid X receptor alpha signaling (AID 588544); details: HEK293T RXRa-UAS-bla, beta-lactamase reporter, 18 h; 530 nm emission
[4] = biological target: Thyroid hormone receptor beta (Homo sapiens) (UniProt P10828); test: qHTS assay for small molecule agonists of thyroid hormone receptor beta signaling (AID 588545; calls by dose curve;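 note: 0% = DMSO only and 100% = 10 nM T3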)
Thyroid hormone receptor beta (Homo sapiens), sequence (P10828 whole entry, looked up): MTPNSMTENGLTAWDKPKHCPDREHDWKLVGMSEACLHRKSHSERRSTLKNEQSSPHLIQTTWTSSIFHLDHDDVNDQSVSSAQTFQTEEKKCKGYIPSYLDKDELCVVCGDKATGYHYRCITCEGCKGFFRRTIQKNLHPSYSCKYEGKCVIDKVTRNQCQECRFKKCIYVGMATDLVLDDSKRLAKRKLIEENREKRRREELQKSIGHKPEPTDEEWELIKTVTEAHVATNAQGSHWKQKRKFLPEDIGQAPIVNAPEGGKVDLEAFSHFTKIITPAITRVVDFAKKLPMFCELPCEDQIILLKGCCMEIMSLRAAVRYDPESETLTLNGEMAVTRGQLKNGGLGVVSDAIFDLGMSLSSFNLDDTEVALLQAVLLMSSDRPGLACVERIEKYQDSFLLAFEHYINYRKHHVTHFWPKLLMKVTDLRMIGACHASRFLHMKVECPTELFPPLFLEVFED
In short: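 TR-UAS-bla GripTite HEK 293 cells (2500/well, medium with 2% charcoal/dextran FBS) were treated in agonist mode for 18 h at 37 C, titrated. Beta-lactamase was read by CCF4 ratio after 2 h; normalized to 10 nM T3 (100%) and DMSO, Hill-fitted for EC50 and efficacy.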

[5] = qHTS assay for small molecule antagonists of retinoid X receptor alpha signaling (AID 588546; active = well fitted inhibition curve with a large enough effect in the signal ratio, with a control signal flat, not every such curve was filed as active; the % refers to the signal ratio;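 note: cells stimulated with 9-cis-retinoic acid as agonist; % is set by controls: 0 for no effect and ±100 for the full control effect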); details: HEK293T RXRa-UAS-bla, beta-lactamase ratio, antagonist mode; measured here: W530 green channel, cytotoxicity proxy
In short: (§1)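 Beta-lactamase reporter inhibition, read as CCF4 fluorescence ratio (ex 405, em 460/530 nm) after 2 h at RT. HEK293T UAS-bla cells, 2500/well, were stimulated with 9-cis-RA at 500 or 100 nM final alongside test compound for 18 h at 37 C.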

[6] = biological target: Retinoic acid receptor RXR-alpha (Homo sapiens) (UniProt P19793); test: as above; details: HEK293T RXRa-UAS-bla, beta-lactamase ratio, antagonist mode
Retinoic acid receptor RXR-alpha (Homo sapiens), sequence (P19793 whole entry, looked up): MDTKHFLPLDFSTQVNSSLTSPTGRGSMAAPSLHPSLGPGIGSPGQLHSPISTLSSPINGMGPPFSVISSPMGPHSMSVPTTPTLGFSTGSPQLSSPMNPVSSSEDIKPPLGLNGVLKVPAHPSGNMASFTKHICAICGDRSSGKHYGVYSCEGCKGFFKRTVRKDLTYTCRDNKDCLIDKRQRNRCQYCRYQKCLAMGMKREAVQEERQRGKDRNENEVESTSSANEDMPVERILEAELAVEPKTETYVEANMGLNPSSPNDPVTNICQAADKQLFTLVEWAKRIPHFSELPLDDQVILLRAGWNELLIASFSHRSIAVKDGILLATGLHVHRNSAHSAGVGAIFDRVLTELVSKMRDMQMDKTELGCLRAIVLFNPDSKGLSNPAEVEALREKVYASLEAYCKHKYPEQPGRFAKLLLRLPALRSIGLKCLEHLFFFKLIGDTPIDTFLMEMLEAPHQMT
In short: as §1

[7] = biological target: Thyroid hormone receptor beta (Homo sapiens) (UniProt P10828); test: qHTS assay for small molecule antagonists of thyroid hormone receptor beta signaling (AID 588547; active = well fitted inhibition curve with a large enough effect in the signal ratio, with a control signal flat, not every such curve was filed as active; the % refers to the signal ratio;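 note: cells stimulated with 0.4 nM T3 agonist during compound exposure; series mostly up to about 77 µM; % is set by controls: 0 for no effect and ±100 for the full control effect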); details: TR-UAS-bla HEK293, beta-lactamase ratio, antagonist mode, 18 h
In short: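 TR-UAS-bla GripTite HEK293 cells in 2% charcoal/dextran FBS medium; compounds 0.59 nM to 92 uM with T3 at 0.4nM final, 18 h at 37 C. Beta-lactamase read by CCF4 fluorescence (460/530 nm); Hill fits gave IC50 and efficacy.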

[8] = biological target: Voltage-gated inwardly rectifying potassium channel KCNH2 (Homo sapiens) (UniProt Q12809); test: qHTS Assay for Small Molecule Inhibitors of the Human hERG Channel Activity (AID 588834);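 note: top concentration of the series differs between compounds; % is set by controls: 0 for no effect and ±100 for the full control effect; lower thallium flux fluorescence means stronger hERG block; nearly all actives have a fitted effect of over 50% in size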
Voltage-gated inwardly rectifying potassium channel KCNH2 (Homo sapiens), sequence (Q12809 whole entry, looked up): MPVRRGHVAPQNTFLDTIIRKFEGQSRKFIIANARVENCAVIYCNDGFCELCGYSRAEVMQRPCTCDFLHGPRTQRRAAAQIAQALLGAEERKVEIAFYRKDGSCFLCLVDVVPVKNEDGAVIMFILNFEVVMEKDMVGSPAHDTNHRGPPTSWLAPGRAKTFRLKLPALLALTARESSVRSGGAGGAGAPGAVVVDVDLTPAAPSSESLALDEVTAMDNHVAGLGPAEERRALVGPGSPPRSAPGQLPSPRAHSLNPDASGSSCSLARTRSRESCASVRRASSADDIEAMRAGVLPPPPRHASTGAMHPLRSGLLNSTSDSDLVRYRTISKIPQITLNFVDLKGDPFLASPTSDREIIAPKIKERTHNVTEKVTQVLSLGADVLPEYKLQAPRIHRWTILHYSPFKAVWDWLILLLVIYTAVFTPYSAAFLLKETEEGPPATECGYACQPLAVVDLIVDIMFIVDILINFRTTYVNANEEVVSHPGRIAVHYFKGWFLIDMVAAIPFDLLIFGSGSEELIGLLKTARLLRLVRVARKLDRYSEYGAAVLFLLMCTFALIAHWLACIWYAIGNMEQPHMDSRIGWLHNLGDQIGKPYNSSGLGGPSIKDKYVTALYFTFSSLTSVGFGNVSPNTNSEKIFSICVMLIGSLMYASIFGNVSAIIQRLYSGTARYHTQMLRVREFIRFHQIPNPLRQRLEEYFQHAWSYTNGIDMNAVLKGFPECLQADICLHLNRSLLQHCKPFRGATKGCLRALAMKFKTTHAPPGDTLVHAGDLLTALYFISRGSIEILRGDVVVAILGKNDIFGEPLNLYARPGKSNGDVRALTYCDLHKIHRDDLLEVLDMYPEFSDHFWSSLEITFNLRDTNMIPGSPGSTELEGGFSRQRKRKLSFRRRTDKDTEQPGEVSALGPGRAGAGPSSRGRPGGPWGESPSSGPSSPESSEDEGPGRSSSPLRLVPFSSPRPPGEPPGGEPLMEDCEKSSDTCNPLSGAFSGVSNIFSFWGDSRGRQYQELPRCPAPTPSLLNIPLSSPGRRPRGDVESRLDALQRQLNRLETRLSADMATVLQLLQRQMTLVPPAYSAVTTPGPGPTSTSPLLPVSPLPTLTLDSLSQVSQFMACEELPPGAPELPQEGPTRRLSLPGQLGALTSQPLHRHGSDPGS
In short: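 U2OS cells BacMam-transduced with hERG, 2000 cells/well, compound ~10 min at 37 °C before stimulation buffer. FluxOR thallium flux fluorescence read kinetically on FDSS; decrease indicates block; AC50 from Hill fits.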

[9] = qHTS assay for small molecule agonists of the antioxidant response element (ARE) signaling pathway (AID 651741; active = well fitted activation curve with a large enough effect in the signal ratio; the % refers to the signal ratio; note: % of control where 0% means no effect)
In short: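 HepG2 ARE-bla cells plated at 2,000 cells/well and incubated 5 h at 37 C/5% CO2 received 23 nL compound in DMSO. After 16 h at 37 C, LiveBLAzer B/G FRET substrate was applied for 2 h at room temperature and fluorescence read.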

[10] = qHTS assay for small molecule activators of the p53 signaling pathway (AID 651743; active = well fitted activation curve with a large enough effect in the signal ratio, not every such curve was filed as active; the % refers to the signal ratio; note: series mostly up to about 92 µM; % of control where 0% means no effect); details: HCT-116 p53RE-bla, beta-lactamase FRET ratio, 16 h; activation: stronger effect = higher value
In short: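 HCT-116 p53RE-bla, 4,000 cells/well; 5 h settle; cpd/DMSO 16 h, 37 C; LiveBLAzer B/G 2 h RT; fluorescence intensity.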

[11] = qHTS assay for small molecule disruptors of the mitochondrial membrane potential - 1 hr assay (AID 651754; calls by dose curve; note: % is set by controls: 0 for no effect and ±100 for the full control effect; nearly all actives have a fitted effect of over 35% in size)
In short: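 HepG2 cells, attached overnight at 37C, were exposed to compound or DMSO vehicle for 1 hr at 37C, 5% CO2, then stained with Mito-MPS dye for 30 min. Red aggregate versus green monomer fluorescence reports membrane potential.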

[12] = qHTS assay for small molecule disruptors of the mitochondrial membrane potential - 5 hr assay (AID 651755; calls by dose curve; note: % is set by controls: 0 for no effect and ±100 for the full control effect; nearly all actives have a fitted effect of over 40% in size)
In short: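 HepG2 cells (2,000/well), attached overnight, exposed to compound 5 hr at 37C, then Mito-MPS dye 30 min. Fluorescence read for monomers (490/535 nm) and aggregates (540/590 nm).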

[13] = biological target: Peroxisome proliferator-activated receptor alpha (Homo sapiens) (UniProt Q07869); test: qHTS assay for small molecule agonists of the peroxisome proliferator-activated receptor alpha (PPARalpha) signaling pathway (AID 651778); details: PathHunter PPARalpha complementation, chemiluminescence, 6 h; max response: stronger effect = higher value; note: % of control where 0% means no effect
Peroxisome proliferator-activated receptor alpha (Homo sapiens), sequence (Q07869 whole entry, looked up, the tested form may be a part): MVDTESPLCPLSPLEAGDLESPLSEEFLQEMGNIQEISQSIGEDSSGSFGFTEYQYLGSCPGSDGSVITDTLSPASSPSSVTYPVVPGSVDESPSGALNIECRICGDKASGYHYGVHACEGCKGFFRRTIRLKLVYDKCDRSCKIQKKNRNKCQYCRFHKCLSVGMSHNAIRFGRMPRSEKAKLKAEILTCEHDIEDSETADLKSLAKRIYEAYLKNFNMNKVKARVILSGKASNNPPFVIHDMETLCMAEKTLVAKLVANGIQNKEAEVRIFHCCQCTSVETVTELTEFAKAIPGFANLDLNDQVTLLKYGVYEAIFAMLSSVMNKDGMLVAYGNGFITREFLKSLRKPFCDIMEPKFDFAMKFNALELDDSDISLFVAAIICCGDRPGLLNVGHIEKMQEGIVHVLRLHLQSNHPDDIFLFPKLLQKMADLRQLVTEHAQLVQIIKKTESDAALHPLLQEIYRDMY
In short: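 Enzyme-fragment complementation assay in which ligand-bound PPARalpha translocates and forms an active enzyme that generates chemiluminescence. Cells were plated overnight, exposed to compound for 6 hr at 37 C, and then given detection reagent for 60 min at room temperature.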

[14] = biological target: Nuclear receptor ROR-gamma (Homo sapiens) (UniProt P51449); test: qHTS assay for small molecule antagonists of the retinoid-related orphan receptor gamma (ROR-gamma) signaling pathway (AID 651802); note: series mostly up to about 92 µM; % is set by controls: 0 for no effect and ±100 for the full control effect; nearly all actives have a fitted effect of over 60% in size
Nuclear receptor ROR-gamma (Homo sapiens), sequence (P51449 whole entry, looked up): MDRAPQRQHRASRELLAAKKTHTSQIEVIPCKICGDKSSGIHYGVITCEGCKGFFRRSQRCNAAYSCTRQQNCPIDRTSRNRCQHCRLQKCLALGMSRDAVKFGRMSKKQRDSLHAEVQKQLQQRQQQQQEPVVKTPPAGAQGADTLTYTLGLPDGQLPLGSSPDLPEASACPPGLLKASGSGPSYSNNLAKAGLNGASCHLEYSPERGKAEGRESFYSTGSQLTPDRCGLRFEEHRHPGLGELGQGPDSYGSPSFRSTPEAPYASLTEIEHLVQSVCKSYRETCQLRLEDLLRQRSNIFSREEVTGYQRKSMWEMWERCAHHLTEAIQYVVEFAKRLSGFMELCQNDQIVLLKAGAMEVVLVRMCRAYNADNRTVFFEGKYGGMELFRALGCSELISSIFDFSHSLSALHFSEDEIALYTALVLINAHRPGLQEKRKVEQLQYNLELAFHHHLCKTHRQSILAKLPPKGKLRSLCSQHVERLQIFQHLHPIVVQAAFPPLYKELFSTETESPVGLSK
In short: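 CHO cells carrying TET-inducible ROR-gamma and an ROR response element–luciferase reporter were exposed to compound, then induced with doxycycline. After 16hr at 37C, luminescence was read; lower signal indicates antagonism.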

[15] = qHTS assay for small molecule agonists of the antioxidant response element (ARE) signaling pathway measured by Nrf2-dependant transcriptional activity (AID 720636; active = well fitted curve in the direction sought with a large enough effect in the repeat runs; an effect the other way counts as inactive or inconclusive;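 note: HepG2 cells with an ARE-driven luciferase reporter; % of control where 0% means no effect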)
In short: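 Attachment 6 hr at 37 C, then compound versus DMSO vehicle for 16 hr in ARE-luc HepG2 cells (1% dialyzed FBS); luminescence recorded 30 min after ONE-Glo addition at room temperature.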

[16] = qHTS assay for small molecule antagonists of the retinoid-related orphan receptor gamma (ROR-gamma) signaling pathway - cell viability counter screen (AID 720652; active = well fitted curve in the direction sought with a large enough effect in the repeat runs; an effect the other way counts as inactive or inconclusive;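 note: series mostly up to about 92 µM; compound exposure lasted 16 hr before ATP read; % is set by controls: 0 for no effect and ±100 for the full control effect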)
In short: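 Counter screen in CHO cells carrying TET-inducible ROR-gamma and an ROR response element-luciferase reporter; cells plated 5 hr, compound pinned, doxycycline added, then 16 hr at 37 C. Viability read as intracellular ATP by CellTiter-Glo luminescence.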

[17] = qHTS assay for small molecule agonists of the antioxidant response element (ARE) signaling pathway measured by Nrf2-dependant transcriptional activity - cell viability counter screen (AID 720653; active = well fitted curve in the direction sought with a large enough effect in the repeat runs; an effect the other way counts as inactive or inconclusive; note: % is set by controls: 0 for no effect and ±100 for the full control effect); details: ARE-bla HepG2 viability, CellTiter-Glo ATP luminescence, 16 h; max response: stronger effect = lower value
In short: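 ARE-bla HepG2 cells treated with compounds for 16 h at 37C; this counter screen measures viability as intracellular ATP by CellTiter-Glo luminescence after 30 min at room temperature.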

[18] = qHTS assay for cell viability of HEK293 cells (AID 743288); details: ATP luminescence (CellTiter-Glo), 18 h; max response: stronger effect = lower value; note: % is set by controls: 0 for no effect and ±100 for the full control effect; nearly all actives have a fitted effect of over 50% in size
In short: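 Parental HEK293 cells, 2,000 per well, preincubated at least 5 h at 37 C, then exposed to compounds in DMSO for 18 h at 37 C. Viability by CellTiter-Glo ATP luminescence after 30 min at room temperature.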

[19] = qHTS assay for cell viability of the p53RE-bla HCT-116 cell line (AID 743292); note: % is set by controls: 0 for no effect and ±100 for the full control effect; nearly all actives have a fitted effect of over 55% in size
In short: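 Compound-exposed HCT-116 (p53RE-bla) cells, 4,000 per well, were kept 16 h at 37 C following a 5 h preincubation. Cell number was estimated from total ATP by CellTiter-Glo luminescence read after 30 min at room temperature.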

[20] = NCATS anti-infectives library activity on HEK293 viability as a counter-qHTS vs the C. elegans viability qHTS (AID 1745854); note: % is set by controls: 0 for no effect and ±100 for the full control effect
In short: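 HEK293 cells, 1500 per well, exposed 24 hr at 37C in 5% CO2 to compounds in a 1:5 titration, up to 41.7 uM final. Viability read as CellTiter-Glo luminescence after 10 min at room temperature.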

[21] = biological target: Nuclear receptor subfamily 1 group I member 2 (Rattus norvegicus) (UniProt Q9R1A7); test: qHTS assay for small molecule activators of the rat pregnane X receptor (rPXR) signaling pathway (AID 651751; call rule not given here; note: 0% is about no effect); details: rPXR reporter cells, luciferase (One-Glo), 24 h
Nuclear receptor subfamily 1 group I member 2 (Rattus norvegicus), sequence (Q9R1A7 whole entry, looked up): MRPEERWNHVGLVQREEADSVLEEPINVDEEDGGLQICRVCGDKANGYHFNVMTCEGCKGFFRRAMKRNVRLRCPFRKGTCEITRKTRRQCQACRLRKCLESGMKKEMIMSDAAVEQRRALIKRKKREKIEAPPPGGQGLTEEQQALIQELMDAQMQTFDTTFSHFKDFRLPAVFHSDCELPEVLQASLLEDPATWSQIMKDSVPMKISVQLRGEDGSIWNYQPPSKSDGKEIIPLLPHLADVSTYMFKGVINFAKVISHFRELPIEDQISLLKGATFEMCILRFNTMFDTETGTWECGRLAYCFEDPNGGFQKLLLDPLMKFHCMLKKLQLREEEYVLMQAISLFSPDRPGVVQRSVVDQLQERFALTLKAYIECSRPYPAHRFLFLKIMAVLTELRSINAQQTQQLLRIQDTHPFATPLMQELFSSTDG

[22] = qHTS assay for small molecule activators of the human pregnane X receptor (PXR) signaling pathway (AID 720659; call rule not given here; note: 0% is about no effect)

O=C(/C=C/c1ccc(O)c(O)c1)O[C@@H](C(=O)O)[C@@H](OC(=O)/C=C/c1ccc(O)c(O)c1)C(=O)O
-0.499%: max response [3]
-0.233%: max response [5]
inactive: outcome [1] | outcome [2] | outcome [4] | max response [6] 13% | activity change % (negative = inhibition) [7] -11.2% | Potency [8] | Potency [9] | activation [10] 0.853% | Potency [11] | Potency [12] | max response [13] -4.13% | Potency [14] | Potency [15] | Potency [16] | max response [17] 27.4% | max response [18] -0.791% | Potency [19] | Potency [20] | max response [21] -5.44% | outcome [22]
